p53null 32C kill = selectivity test: cytotoxicity in p53 null cells, permissive temperature | H1299-neo p53 null cells, ATP luminescence, 24 h, 32C | Potency, µM (doses to about 46.1 µM), inactives show at the highest dose activity change, negative = cytotoxicity, hits mostly cytotoxic | 55,000 tested, 0.62% active | AID 903;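 further: potency means the concentration at half of the fitted maximal effect; 0% = DMSO only and -100% = full killing by 100 µM tamoxifen; nearly all actives have a fitted effect of over 55% in size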
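We seeded p53-null H1299-neo cells, incubated them overnight at 37C, and added compounds across a range up to 46 uM. After 24 hours at 32C, ATP reagent was applied for 20 min at room temperature and luminescence recorded.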
p53null 39C kill = p53 null cell cytotoxicity, nonpermissive temperature | H1299 p53-null (neo) cells, 39C, ATPlite viability, 24 h | Potency, µM (series often up to 46.1 µM), for inactives: top-dose activity, negative = cell killing, usual class: cytotoxic | 55,000 tested, 0.97% active | AID 904;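 further: potency means the concentration at half of the fitted maximal effect; 0% = DMSO only and -100% = full killing by 100 µM tamoxifen; nearly all actives have a fitted effect of over 50% in size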
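Luminescent ATP signal reported cell survival after H1299 lines (neo, p53 null; or p53 A138V) received up to 46 uM compound and 24 hr incubation at 39C.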
GALC G270D act = enhancers of human galactocerebrosidase G270D mutant activity in cells; Potency, µM (top dose mostly 57.5 µM), hits mostly activators; 45,000 tested, 0.1% active; P54803; 145M-Twi-hGALC-G270D cells (Twitcher mouse brain line with human GALC G270D), HMU-beta-Gal fluorescence, 48 h; further: potency means the concentration at half of the fitted maximal effect; 0% is about no effect; nearly all actives have a fitted effect of over 65% in size
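Mutant human GALC (G270D), stably expressed in a Twitcher mouse brain cell line lacking endogenous GALC, is measured in live-treated cells via 6-hexadecanoylamino-4-methylumbelliferyl-β-galactoside hydrolysis (0.1 mM final, pH 5.2) with fluorescent detection.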
GPR32 ag = agonists of human resolvin D1 receptor DRV1 (GPR32); O75388; CHO-K1 GPR32 beta-arrestin PathHunter luminescence, 90 min; zero percent set by DMSO-only wells; activation, % at 76.9 µM; 48,000 tested, 2.5% active; AID 1346428;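 active means activation of at least 60% and not above a set upper limit, about 1 call in 100 departs from these limits; inconclusive means activation of 40% to 60%, or above that upper limit; inactive means activation under 40%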; further: 0% is about no effect
Target sequence (O75388 whole entry, looked up): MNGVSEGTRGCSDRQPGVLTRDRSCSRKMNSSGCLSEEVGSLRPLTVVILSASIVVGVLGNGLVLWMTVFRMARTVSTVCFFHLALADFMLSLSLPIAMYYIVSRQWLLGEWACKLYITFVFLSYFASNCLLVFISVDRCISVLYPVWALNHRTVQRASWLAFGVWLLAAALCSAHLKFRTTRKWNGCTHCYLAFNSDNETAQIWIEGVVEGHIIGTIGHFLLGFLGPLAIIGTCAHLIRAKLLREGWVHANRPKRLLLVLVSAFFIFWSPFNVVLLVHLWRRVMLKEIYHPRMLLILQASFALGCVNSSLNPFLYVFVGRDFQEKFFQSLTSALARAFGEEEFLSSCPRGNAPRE
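Agonism was scored as beta-arrestin recruitment to ProLink-fused GPR32 in stably transfected CHO-K1 cells, giving a chemiluminescent beta-Gal signal; compounds were incubated 90 min at 37 °C.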
NTMT1 inh = inhibitors of human N-terminal methyltransferase NTMT1; Q9BV86; NTMT1 MTase-Glo SAH luminescence, purified enzyme; Potency, µM (series often up to 114 µM), for the others: at the highest dose activity change, negative = inhibition, most hits filed as inhibitors; 59,000 tested, 2.5% active; AID 1645870;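 further: potency means the concentration at half of the fitted maximal effect; plate controls were DMSO vehicle for no effect and no enzyme for full effect; nearly all actives have a fitted effect of over 65% in size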
Target sequence (Q9BV86 whole entry, looked up): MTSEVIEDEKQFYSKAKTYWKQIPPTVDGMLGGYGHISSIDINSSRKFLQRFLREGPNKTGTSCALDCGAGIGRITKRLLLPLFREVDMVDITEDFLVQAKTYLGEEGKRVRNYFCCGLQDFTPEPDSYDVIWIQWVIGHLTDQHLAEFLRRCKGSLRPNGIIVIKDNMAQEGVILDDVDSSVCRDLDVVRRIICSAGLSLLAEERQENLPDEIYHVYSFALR
FH mod = Identification of activators of human fumarate hydratase by quantitative high-throughput screening. Fumarate hydratase, mitochondrial (Homo sapiens), P07954. FH coupled MDH/diaphorase resazurin fluorescence, 15 min. Potency, µM (series often up to 79.9 µM), inactives show top-dose activity change, negative = inhibition, usual class: inhibitors. 54,000 tested, 0.22% active. AID 1347055, 2019; further: potency means the concentration at half of the fitted maximal effect; on the % scale 0 is the no-effect control and ±100 the full control effect; the screen sought activators but most active calls are inhibition curves; nearly all actives have a fitted effect of over 45% in size
* marks the source's active call; other numbers are inactive results; i = inactive; ? = inconclusive; nt = not tested or not shown; ! = repeats disagree; [ ] = remark or other dose. Compounds with a hit are over-represented: about 3.9% of the library has one in this group of screens. Unless noted, the call rests on the fitted dose curve; in most records, active means well fitted curve in the direction sought with a large enough effect; inconclusive means small, poorly fitted or top-dose-only effect, or another doubt; inactive means no such curve, though single readings can be large; an effect the other way counts as inactive or inconclusive.

SMILES	p53null 32C kill	p53null 39C kill	GALC G270D act	GPR32 ag	NTMT1 inh	FH mod
Cn1nc(-c2ccc(C(F)(F)F)cc2)nc2c(=O)n(C)c(=O)nc1-2	nt	nt	nt	nt	-3%[57.5 µM]	4µM*
CCN(CC)C(=O)C1CCN(S(=O)(=O)c2ccc3c(c2)CCCN3C(C)=O)CC1	-1%	10µM*	i	13	4%	-37%
O=C(CNC(=O)C1CCCCC1)OC(C(=O)c1ccccc1)c1ccccc1 (stereo not drawn)	nt	nt	nt	nt	89µM*	nt
CC(C)CNCc1ccc(-c2ccccc2S(=O)(=O)N2CCCC2)cc1	nt	nt	nt	nt	-20%[57.5 µM]	2%
O=C1CC(c2ccc(Cl)cc2)Sc2nc(-c3ccc(F)cc3)nn21 (stereo not drawn)	-3%	2%	i	119*	2%	-10%
Cc1ccc(Cn2c(CO)cnc2SCc2cccc(F)c2)cc1	10%	11%	i	22	-18%	-11%
CN(c1ccccc1)S(=O)(=O)c1ccc(NC(=O)c2nc(S(C)(=O)=O)ncc2Cl)cc1	22µM*	?	i	-26	-22%	?
C=C1C(OC(C)=O)C(=O)C2C(C)(C)C(OC(C)=O)CCC2(C)C1CC(OC(C)=O)/C(C)=C/COC(C)=O (stereo not drawn)	nt	nt	nt	nt	-4%[29.8 µM]	33%[53.3 µM]
COCC(=O)N1CCc2cc(-c3csc(NC(=O)c4cc(OC)cc(OC)c4)n3)ccc21	nt	nt	nt	nt	-17%[57.5 µM]	9%
Cc1cc2nn(-c3ccccc3)nc2cc1NC(=O)Cc1ccc(Cl)cc1	-2%	-10%	i	-13	0%	-29%
COc1ccc(OC)c(CNCc2c(C(=O)O)n(Cc3cccc(F)c3)c3cc(OC)ccc23)c1	-9%	-13%	i	5	?	-14%
CC(=O)C1CCC2(C)C3=C(CCC12C)C1(C)CCC(=O)C(C)(C)C1CC3 (stereo not drawn)	nt	nt	nt	nt	6%[29.8 µM]	-4%[53.3 µM]
Cc1ccc(-c2nnc(Nc3cccc(Br)c3)c3ccccc23)cc1S(=O)(=O)N1CCN(C)CC1	14%	25%	i	-4	11%	-16%
CN(C)c1ccc(-c2nc(-c3ccccn3)no2)cc1[N+](=O)[O-]	-11%	-8%	i	76*	?	-3%
Cc1c(-c2ccccc2)c(=O)oc2c(CN3CCN(C)CC3)c(O)ccc12	-6%	18%	4.5µM*	13	-7%	5%
COc1ccc(-c2cc(C(=O)Oc3ccc(Br)cc3)c3ccccc3n2)cc1	?	13µM*	i	-20	-4%	-13%
CCCCOCc1cc(CN2CCN(c3cccc(Cl)c3)CC2)c(O)c2ncccc12	7%	-7%	i	11	14%	11%
CCCc1nnc(NC(=O)c2nc(S(=O)(=O)Cc3ccc(C)cc3)ncc2Cl)s1	-14%	10µM*	i	15	2%	1%
COC(=O)C1=CO[C@@H](O[C@@H]2O[C@H](CO[C@@H]3O[C@H](COC(=O)/C=C/c4cc(OC)c(O)c(OC)c4)[C@@H](O)[C@H](O)[C@H]3O)[C@@H](O)[C@H](O)[C@H]2O)[C@@H]2C(CO)=CC[C@H]12	nt	nt	nt	nt	7%[12.6 µM]	1%[20.6 µM]
CCCCN(C)C(=O)Cn1nc(-c2cncnc2)ccc1=O	nt	nt	nt	nt	4%	nt
Cc1c(-c2cccc(NC(=O)Nc3ccccc3)c2)nc2ncccn12	-6%	15%	i	96*	-7%	-9%
CCCOc1ccc(C(=O)Nc2cccc(-c3nc4ccccc4[nH]3)c2)cc1	-19%	?	i	83*	14%	-20%
Cc1ccccc1NC(=O)CN1C(=O)N/C(=C\c2cn(-c3cccc(C(=O)O)c3)cn2)C1=O	nt	nt	nt	nt	14%	nt
Cc1nnc2c(N3CCN(c4ccc(F)cc4)CC3)nc3ccc(C(=O)c4ccccc4)cc3n12	11%	23%	i	4	10%	-19%
CCS(=O)(=O)N1CCC([C@@H](C)n2c(C)c(C(=O)NCc3c(OC)cc(C)[nH]c3=O)c3ccccc32)CC1	nt	nt	nt	nt	12%	6%
SMILES	p53null 32C kill	p53null 39C kill	GALC G270D act	GPR32 ag	NTMT1 inh	FH mod
CC12CCC(OC3OC(CO)C(O)C(OC4OC(CO)C(O)C(O)C4O)C3O)CC1=CCC1C2CCC2(C)/C(=C3/COC(=O)C3)CCC12O (stereo not drawn)	nt	nt	nt	nt	13%[12.6 µM]	5%[20.6 µM]
C=C(C)C(=O)OC1CC2(C)OC(=CC2=O)C(=C)CC2OC(=O)C(COC)C12 (stereo not drawn)	nt	nt	nt	nt	-9%[29.8 µM]	-2%[53.3 µM]
COC(=O)NCC(c1cccnc1)N1CCN(c2ccc(F)cc2)CC1 (stereo not drawn)	?	25µM*	i	6	-2%	-2%
O=C(NCCc1ccccc1Cl)c1ccc2c(c1)nc1n2CCOC1	10µM*	5µM*	i	-7	1%	-24%
COc1ccc2c(CNCCc3ccc(SC)cc3)c(C(=O)O)n(Cc3ccc(F)cc3)c2c1	33%	?	i	115*	15%	?
O=C(Oc1ccc2c3c(c(=O)oc2c1)CCC3)c1ccccc1[N+](=O)[O-]	-13%	nt	nt	nt	nt	nt
Cn1cc(-c2cnn3c(N)c(Br)c([C@@H]4CCCNC4)nc23)cn1	nt	nt	nt	nt	35µM*!	0%
O=C(Nc1ccc(-n2cncn2)c(C(F)(F)F)c1)Nc1nnc(-c2ccncc2)s1	nt	nt	nt	nt	-18%[57.5 µM]	nt
Oc1c(I)cc(Cl)c2cccnc12	nt	nt	i	?	50µM*	19%[53.3 µM]
Cc1cccc(-n2cc[nH]c2=S)c1C	nt	15%	nt	nt	nt	nt
COc1cc(NC(=O)c2cc(-c3cccc(OC)c3)n[nH]2)cc(OC)c1	-8%	?	i	81*	-16%	?
NC1CCCN(c2c(/C=C3\SC(=O)NC3=O)cccc2-c2ccccc2)C1 (stereo not drawn)	nt	nt	nt	nt	?	-15%
O=C(CSc1nnc(NC(=O)NC2CCCCC2)s1)Nc1ccccc1F	10µM*	?	i	-4	-17%	-6%
COc1ccccc1NC(=O)C1=C(C)Nc2nc(SCc3ccccc3)nn2C1c1ccncc1 (stereo not drawn)	1%	-5%	i	26	-3%	-1%
